Among the data in PMC7862700, “An all-to-all approach to the identification of sequence-specific readers for epigenetic DNA modifications on cytosine” are binding signal values, retold here.

Common to all, as to assay: DAPPL (digital affinity profiling via proximity ligation, sequencing); 10 mM Tris-HCl pH 7.5, 50 mM NaCl, 1 mM DTT, 4% glycerol, room temperature, 30 min; GST-TFs on glutathione beads, 16-mer random dsDNA library, 0.1% formaldehyde crosslink after washing; high values mean tight binding
One assay concerns the target T1, FEV (Homo sapiens, UniProt Q99581 1-238).
T1 sequence: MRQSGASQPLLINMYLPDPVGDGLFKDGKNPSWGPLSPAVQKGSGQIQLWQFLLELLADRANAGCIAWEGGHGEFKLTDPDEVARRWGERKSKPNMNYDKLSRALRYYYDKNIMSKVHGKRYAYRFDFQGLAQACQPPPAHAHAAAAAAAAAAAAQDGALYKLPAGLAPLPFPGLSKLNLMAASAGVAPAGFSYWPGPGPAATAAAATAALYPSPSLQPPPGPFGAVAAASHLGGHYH
Particulars: protein: recombinant; tags: N-terminal GST; dsDNA, one strand shown. A digest of the protocol: (§1)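 A tag-only sample was pooled with DNA-barcoded human transcription factors that had been expressed in yeast as GST fusions and captured on glutathione beads. The pools were incubated for 30 min at room temperature with 200 nmole of a random double-stranded 16-mer DNA library in Tris/NaCl/DTT/glycerol buffer, then washed, crosslinked with 0.1% formaldehyde, proximity-ligated (BsaI/T4 ligase, 1 h, 37 °C), PCR-amplified and sequenced on an Illumina NextSeq500. Binding signal is each hexamer's read frequency for a factor divided by its frequency for the tag-only sample.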

A further assay has as its target ETV5 (Homo sapiens, UniProt P41161 1-510). Particulars: protein: recombinant; tags: N-terminal GST; dsDNA, one strand shown. A digest of the protocol:
as §1

The next assay addresses HSF1 (Homo sapiens, UniProt Q00613 1-529). Particulars: protein: recombinant; tags: N-terminal GST; chain copies: 3; dsDNA, one strand shown. A digest of the protocol:
as §1

The next assay deals with T2, SPIC (Homo sapiens, UniProt Q8N5J4 1-248).
T2 sequence: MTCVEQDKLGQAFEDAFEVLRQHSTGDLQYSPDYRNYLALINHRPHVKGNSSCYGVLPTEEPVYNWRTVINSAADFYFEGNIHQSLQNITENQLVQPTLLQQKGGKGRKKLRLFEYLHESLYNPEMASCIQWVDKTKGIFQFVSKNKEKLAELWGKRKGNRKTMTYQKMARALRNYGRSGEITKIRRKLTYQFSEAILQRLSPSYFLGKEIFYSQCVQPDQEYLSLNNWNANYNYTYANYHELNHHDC
The note with it: protein: recombinant; tags: N-terminal GST; dsDNA, one strand shown. A digest of the protocol:
as §1

The target of the next assay is ELF4 (Homo sapiens, UniProt Q99607 1-663). The note with it: protein: recombinant; tags: N-terminal GST; dsDNA, one strand shown. A digest of the protocol: as §1
Sequence of ELF4 (Q99607 whole entry): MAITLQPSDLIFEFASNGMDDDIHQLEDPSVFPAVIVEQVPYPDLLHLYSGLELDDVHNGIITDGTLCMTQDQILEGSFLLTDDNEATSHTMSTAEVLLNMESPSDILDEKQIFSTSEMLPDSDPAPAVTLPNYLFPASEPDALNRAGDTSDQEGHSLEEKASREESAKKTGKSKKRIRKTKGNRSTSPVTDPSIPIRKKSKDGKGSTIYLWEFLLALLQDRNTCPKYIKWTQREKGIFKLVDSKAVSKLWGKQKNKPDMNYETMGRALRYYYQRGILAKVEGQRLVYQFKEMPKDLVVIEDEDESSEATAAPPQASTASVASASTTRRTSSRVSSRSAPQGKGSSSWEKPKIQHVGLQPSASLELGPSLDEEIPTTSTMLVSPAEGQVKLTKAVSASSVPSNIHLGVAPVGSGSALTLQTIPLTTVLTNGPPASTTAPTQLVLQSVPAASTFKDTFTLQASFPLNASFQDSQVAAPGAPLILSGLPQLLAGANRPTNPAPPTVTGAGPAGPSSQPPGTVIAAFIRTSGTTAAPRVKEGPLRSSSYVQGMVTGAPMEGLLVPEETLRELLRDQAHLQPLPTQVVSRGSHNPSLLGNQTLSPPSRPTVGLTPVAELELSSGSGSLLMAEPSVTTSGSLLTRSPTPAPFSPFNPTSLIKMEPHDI
The next assay addresses T3, ELK4 (Homo sapiens, UniProt P28324-2 1-405).
T3 sequence: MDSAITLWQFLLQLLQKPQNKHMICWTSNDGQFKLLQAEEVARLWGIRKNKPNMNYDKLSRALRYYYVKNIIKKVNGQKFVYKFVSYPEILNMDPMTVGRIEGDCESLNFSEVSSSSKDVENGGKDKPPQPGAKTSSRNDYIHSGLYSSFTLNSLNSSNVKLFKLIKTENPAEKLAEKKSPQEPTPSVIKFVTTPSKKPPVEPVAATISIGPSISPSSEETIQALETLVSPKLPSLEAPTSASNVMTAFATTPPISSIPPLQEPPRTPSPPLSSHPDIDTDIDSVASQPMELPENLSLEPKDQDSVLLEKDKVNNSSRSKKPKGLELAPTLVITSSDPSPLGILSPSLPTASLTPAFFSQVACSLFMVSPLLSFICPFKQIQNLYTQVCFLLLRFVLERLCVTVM
Particulars: protein: recombinant; tags: N-terminal GST; dsDNA, one strand shown. A digest of the protocol:
as §1

Another assay concerns the target T4, ETV2 (Homo sapiens, UniProt O00321 1-342).
T4 sequence: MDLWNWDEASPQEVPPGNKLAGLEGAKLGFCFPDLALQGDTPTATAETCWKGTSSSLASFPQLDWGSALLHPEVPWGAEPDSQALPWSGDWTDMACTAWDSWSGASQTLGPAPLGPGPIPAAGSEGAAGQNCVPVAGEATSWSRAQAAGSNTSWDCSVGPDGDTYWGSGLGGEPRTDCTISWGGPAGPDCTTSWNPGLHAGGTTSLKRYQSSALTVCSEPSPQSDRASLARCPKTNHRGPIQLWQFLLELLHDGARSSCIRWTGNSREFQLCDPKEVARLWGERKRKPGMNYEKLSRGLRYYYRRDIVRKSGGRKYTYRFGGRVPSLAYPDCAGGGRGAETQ
Particulars: protein: recombinant; tags: N-terminal GST; dsDNA, one strand shown. A digest of the protocol: as §1

A further assay deals with T5, ELF3 (Homo sapiens, UniProt P78545 1-371).
T5 sequence: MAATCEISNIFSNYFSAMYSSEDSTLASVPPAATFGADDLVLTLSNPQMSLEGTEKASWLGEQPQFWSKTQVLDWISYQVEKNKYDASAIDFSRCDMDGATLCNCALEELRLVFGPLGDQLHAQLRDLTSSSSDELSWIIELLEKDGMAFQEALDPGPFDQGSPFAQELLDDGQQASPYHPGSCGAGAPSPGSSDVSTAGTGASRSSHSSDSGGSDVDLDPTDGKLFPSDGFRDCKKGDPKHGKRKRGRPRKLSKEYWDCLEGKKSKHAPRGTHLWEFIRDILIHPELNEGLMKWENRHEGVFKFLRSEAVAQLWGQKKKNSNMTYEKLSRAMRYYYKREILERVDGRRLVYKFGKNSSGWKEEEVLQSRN
The note with it: protein: recombinant; tags: N-terminal GST; dsDNA, one strand shown. A digest of the protocol:
as §1

The target in the next assay is CRX (Homo sapiens, UniProt O43186 1-299). The note with it: protein: recombinant; tags: N-terminal GST; dsDNA, one strand shown. A digest of the protocol:
as §1

Another assay addresses ETV1 (Homo sapiens, UniProt P50549 1-477). Particulars: protein: recombinant; tags: N-terminal GST; dsDNA, one strand shown. A digest of the protocol:
as §1

Another assay concerns the target T6, ERF (Homo sapiens, UniProt P50548 1-548).
T6 sequence: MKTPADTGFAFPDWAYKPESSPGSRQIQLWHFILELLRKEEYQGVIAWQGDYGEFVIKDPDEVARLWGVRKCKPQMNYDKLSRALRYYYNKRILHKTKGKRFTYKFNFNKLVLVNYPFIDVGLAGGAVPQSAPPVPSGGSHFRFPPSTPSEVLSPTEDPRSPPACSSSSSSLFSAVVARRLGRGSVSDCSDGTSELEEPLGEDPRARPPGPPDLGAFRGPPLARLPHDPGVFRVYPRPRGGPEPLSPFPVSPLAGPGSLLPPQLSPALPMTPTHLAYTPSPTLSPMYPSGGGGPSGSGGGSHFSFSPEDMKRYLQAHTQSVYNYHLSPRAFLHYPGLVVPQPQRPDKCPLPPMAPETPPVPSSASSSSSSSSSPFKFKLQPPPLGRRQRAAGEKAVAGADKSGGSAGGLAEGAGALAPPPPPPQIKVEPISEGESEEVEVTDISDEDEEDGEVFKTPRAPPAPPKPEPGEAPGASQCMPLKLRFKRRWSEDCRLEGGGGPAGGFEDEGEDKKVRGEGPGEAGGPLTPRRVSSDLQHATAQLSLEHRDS
The note with it: protein: recombinant; tags: N-terminal GST; dsDNA, one strand shown. A digest of the protocol:
as §1

In another assay the target is T7, ETV3L (Homo sapiens, UniProt Q6ZN32 1-361).
T7 sequence: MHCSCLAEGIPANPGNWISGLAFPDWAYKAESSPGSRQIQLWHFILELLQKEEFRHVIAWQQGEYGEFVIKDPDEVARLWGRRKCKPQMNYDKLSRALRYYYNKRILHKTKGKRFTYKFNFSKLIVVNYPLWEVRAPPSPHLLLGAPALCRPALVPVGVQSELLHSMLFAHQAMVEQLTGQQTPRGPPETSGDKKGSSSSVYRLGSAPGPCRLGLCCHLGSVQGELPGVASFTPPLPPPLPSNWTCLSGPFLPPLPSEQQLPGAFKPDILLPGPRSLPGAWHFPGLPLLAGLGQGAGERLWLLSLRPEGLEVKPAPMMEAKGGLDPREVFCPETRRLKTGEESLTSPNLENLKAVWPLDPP
Particulars: protein: recombinant; tags: N-terminal GST; dsDNA, one strand shown. A digest of the protocol:
as §1

In a further assay the target is T8, ETS2 (Homo sapiens, UniProt P15036 1-469).
T8 sequence: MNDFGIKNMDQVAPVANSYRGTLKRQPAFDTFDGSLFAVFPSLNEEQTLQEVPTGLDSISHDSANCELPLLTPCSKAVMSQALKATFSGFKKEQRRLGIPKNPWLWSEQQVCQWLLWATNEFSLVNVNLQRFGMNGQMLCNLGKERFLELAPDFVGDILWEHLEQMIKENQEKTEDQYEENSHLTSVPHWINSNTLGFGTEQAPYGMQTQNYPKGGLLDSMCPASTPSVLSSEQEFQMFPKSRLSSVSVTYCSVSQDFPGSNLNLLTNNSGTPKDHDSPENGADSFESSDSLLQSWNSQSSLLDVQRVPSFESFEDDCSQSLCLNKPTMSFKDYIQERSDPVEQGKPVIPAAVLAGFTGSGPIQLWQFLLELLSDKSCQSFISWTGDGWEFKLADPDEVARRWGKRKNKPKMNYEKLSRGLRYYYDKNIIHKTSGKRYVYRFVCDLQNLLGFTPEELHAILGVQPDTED
Particulars: protein: recombinant; tags: N-terminal GST; dsDNA, one strand shown. A digest of the protocol:
as §1

For another assay, the target named is T9, SPDEF (Homo sapiens, UniProt O95238 1-335).
T9 sequence: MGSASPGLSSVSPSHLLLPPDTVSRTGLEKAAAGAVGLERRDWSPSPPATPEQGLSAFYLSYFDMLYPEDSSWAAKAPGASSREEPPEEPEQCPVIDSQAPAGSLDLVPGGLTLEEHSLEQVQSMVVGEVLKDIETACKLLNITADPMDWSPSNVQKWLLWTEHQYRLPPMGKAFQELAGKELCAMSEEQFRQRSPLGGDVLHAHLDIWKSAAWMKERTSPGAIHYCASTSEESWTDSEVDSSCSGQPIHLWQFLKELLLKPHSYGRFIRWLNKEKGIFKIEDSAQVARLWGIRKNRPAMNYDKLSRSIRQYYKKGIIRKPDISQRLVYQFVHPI
The note with it: protein: recombinant; tags: N-terminal GST; dsDNA, one strand shown. A digest of the protocol: as §1

For a further assay, the target named is T10, ETV7 (Homo sapiens, UniProt Q9Y603 1-341).
T10 sequence: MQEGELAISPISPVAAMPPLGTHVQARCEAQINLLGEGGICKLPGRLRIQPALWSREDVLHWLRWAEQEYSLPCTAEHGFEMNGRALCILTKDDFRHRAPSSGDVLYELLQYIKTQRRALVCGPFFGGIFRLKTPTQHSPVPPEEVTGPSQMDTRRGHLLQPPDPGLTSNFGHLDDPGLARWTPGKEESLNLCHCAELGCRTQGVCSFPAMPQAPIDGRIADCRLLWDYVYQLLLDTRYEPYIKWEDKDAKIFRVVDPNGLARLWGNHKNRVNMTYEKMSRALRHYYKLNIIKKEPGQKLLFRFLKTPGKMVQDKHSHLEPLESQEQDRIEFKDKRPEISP
Particulars: protein: recombinant; tags: N-terminal GST; dsDNA, one strand shown. A digest of the protocol:
as §1

The target in a further assay is T11, ELF5 (Homo sapiens, UniProt Q9UKW6-2 1-255).
T11 sequence: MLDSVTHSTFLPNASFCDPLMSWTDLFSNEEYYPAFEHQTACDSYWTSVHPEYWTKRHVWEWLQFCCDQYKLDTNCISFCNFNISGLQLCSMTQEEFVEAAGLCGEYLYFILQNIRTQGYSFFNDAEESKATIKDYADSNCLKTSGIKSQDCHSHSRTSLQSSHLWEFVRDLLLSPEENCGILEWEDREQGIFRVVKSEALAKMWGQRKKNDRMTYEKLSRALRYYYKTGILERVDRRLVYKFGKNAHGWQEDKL
Particulars: protein: recombinant; tags: N-terminal GST; dsDNA, one strand shown. A digest of the protocol:
as §1

The next assay deals with T12, ETV3 (Homo sapiens, UniProt P41162-2 1-143).
T12 sequence: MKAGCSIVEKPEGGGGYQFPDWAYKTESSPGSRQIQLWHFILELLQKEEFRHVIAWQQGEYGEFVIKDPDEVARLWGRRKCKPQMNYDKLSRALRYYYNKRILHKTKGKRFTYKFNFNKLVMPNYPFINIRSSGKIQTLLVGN
Particulars: protein: recombinant; tags: N-terminal GST; dsDNA, one strand shown. A digest of the protocol: as §1

For the next assay, the target named is ETV6 (Homo sapiens, UniProt P41212 1-452). Particulars: protein: recombinant; tags: N-terminal GST; dsDNA, one strand shown. A digest of the protocol: as §1
Sequence of ETV6 (P41212 whole entry): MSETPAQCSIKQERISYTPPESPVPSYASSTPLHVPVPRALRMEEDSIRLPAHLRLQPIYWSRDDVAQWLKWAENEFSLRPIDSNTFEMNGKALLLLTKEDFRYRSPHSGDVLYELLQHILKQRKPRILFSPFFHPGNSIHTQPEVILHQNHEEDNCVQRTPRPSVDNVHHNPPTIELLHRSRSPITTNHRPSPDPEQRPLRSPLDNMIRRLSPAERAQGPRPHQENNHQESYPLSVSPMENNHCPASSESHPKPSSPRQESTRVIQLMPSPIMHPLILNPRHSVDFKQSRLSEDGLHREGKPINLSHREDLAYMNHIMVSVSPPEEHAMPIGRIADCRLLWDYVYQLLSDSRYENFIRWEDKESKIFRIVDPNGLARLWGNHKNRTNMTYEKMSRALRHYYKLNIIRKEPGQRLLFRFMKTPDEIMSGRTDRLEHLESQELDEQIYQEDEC

Sequence of CRX (O43186 whole entry): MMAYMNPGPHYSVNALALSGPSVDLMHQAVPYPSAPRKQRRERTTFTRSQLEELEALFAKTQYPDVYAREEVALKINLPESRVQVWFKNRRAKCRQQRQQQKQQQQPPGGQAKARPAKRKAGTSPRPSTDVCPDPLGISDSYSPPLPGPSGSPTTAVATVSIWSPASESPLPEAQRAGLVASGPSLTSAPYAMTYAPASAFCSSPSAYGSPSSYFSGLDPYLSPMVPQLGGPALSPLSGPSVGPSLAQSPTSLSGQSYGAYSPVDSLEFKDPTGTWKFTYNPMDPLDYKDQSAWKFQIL
Sequence of HSF1 (Q00613 whole entry): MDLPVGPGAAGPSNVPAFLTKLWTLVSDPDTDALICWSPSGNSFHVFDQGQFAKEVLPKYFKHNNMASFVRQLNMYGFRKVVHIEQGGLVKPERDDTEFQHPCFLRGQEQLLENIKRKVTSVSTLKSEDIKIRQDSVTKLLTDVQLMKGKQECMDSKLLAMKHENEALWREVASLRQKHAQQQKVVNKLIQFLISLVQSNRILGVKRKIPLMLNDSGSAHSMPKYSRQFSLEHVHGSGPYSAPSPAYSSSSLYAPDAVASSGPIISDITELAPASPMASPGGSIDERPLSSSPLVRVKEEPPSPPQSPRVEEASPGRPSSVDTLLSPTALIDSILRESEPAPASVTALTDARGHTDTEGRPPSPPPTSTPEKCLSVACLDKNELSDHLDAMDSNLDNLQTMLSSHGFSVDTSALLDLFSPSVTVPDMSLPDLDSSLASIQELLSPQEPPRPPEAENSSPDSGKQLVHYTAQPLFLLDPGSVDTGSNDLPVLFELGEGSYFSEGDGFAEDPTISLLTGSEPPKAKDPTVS
Sequence of ETV5 (P41161 whole entry): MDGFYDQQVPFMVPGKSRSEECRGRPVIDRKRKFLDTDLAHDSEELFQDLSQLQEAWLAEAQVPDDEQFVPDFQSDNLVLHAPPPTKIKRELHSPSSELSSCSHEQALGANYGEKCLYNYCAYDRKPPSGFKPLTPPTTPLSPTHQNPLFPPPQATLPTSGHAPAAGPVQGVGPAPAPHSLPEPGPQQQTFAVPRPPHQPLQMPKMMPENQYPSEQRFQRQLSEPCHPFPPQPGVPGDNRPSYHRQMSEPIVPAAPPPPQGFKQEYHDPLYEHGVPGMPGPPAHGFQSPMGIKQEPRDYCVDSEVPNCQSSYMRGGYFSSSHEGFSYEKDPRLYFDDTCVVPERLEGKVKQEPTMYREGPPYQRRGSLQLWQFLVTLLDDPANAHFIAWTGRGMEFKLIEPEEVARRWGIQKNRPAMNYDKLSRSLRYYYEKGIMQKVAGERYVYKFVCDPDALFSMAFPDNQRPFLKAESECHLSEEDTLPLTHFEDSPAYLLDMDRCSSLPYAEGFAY
Sequence of ETV1 (P50549 whole entry): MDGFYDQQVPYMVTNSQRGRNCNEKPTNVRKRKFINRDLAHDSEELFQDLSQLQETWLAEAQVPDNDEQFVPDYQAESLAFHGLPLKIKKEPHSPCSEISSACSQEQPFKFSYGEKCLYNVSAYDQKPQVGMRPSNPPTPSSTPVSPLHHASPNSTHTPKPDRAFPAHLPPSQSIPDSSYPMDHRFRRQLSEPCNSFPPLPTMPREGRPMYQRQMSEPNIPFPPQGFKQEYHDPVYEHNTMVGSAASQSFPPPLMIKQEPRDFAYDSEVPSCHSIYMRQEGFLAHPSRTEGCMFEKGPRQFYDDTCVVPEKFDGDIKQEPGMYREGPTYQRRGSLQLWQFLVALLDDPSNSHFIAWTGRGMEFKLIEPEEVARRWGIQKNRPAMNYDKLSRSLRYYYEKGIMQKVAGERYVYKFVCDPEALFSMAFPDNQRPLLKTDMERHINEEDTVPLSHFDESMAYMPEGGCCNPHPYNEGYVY

Turning to TTAACA, the binding signal with FEV was 1.13 fold enrichment (6-mer frequency, TF over GST control); with ETV5, 1.14 fold enrichment (6-mer frequency, TF over GST control); with HSF1 it was 1.65 fold enrichment (6-mer frequency, TF over GST control); with SPIC it was 1.14 fold enrichment (6-mer frequency, TF over GST control); with ELF4, 1.18 fold enrichment (6-mer frequency, TF over GST control); with ELK4, 1.28 fold enrichment (6-mer frequency, TF over GST control). Moreover, the binding signal in the assay with ETV2 is 1.23 fold enrichment (6-mer frequency, TF over GST control); with ELF3, 1.22 fold enrichment (6-mer frequency, TF over GST control); in the assay with CRX, 2.34 fold enrichment (6-mer frequency, TF over GST control); with ETV1, 1.23 fold enrichment (6-mer frequency, TF over GST control); with ERF, 1.19 fold enrichment (6-mer frequency, TF over GST control); with ETV3L, 1.2 fold enrichment (6-mer frequency, TF over GST control). Also, the binding signal is 1.19 fold enrichment (6-mer frequency, TF over GST control) with ETS2; 1.21 fold enrichment (6-mer frequency, TF over GST control) with SPDEF; 1.18 fold enrichment (6-mer frequency, TF over GST control) with ETV7; 1.14 fold enrichment (6-mer frequency, TF over GST control) with ELF5; 1.19 fold enrichment (6-mer frequency, TF over GST control) with ETV3; 1.11 fold enrichment (6-mer frequency, TF over GST control) in the assay with ETV6.
